Test results published in PubChem BioAssay AID1159580 (chemical genetic matrix, 2015).
Values joined by “and” are separate entries in the source; they are usually repeats but may differ in a detail not shown here. Identical values can stand only once. In all, about 5,500 compounds went through this assay and about 2,000 (36%) were called active. Another 18% or so got no clear call; they are omitted. Rule as the data show it: active = normalized growth mostly below about 0.91 (no sharp cut-off); inconclusive = no clear call, values can overlap the other calls; inactive = mostly above about 0.92. The list shows a part of the results.

Test: chemical genetic growth profiling, strain panel (AID 1159580);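 also: tested at 20 µM; growth read once vehicle control cultures reached saturation at 30 °C; 1 = growth at the plate median or of vehicle wells; lower values mean less growth of the strain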
Conditions: S. cerevisiae deletion strains, growth OD

Measured: normalized growth

CCNC(=O)CC[C@H](N)C(=O)O
inactive: locus YAL021C, strain ccr4, hits give low values 0.995 | locus YAL026C, strain drs2, hits give low values 1 | locus YAL030W, strain snc1, hits give low values 0.998 | locus YBL061C, strain skt5, hits give low values 0.993 | locus YBR009C, strain hhf1, hits give low values 1.02 | locus YBR021W, strain FUR4, hits give low values 1.03 | locus YBR023C, strain chs3, hits give low values 0.993 | locus YBR171W, strain sec66, hits give low values 1 | locus YBR229C, strain ROT2, hits give low values 0.991 | locus YBR231C, strain swc5, hits give low values 0.997 | locus YBR279W, strain paf1, hits give low values 1 | locus YCL011C, strain gbp2, hits give low values 1 | locus YCL016C, strain dcc1, hits give low values 0.996 | locus YCL029C, strain bik1, hits give low values 0.988 | locus YCL061C, strain MRC1, hits give low values 1 | locus YCL069W, strain vba3, hits give low values 1.01 | locus YCR088W, strain abp1, hits give low values 1 | locus YDL005C, strain med2, hits give low values 0.986 | locus YDL035C, strain GPR1, hits give low values 1.04 | locus YDL040C, strain nat1, hits give low values 0.998 | locus YDL074C, strain BRE1, hits give low values 1.02 | locus YDL101C, strain DUN1, hits give low values 0.965 | locus YDL134C, strain PPH21, hits give low values 1.01 | locus YDL185W, strain tfp1, hits give low values 0.996 | locus YDL192W, strain arf1, hits give low values 1 | locus YDR001C, strain nth1, hits give low values 0.997 | locus YDR069C, strain doa4, hits give low values 1.03 | locus YDR101C, strain arx1, hits give low values 1 | locus YDR137W, strain rgp1, hits give low values 1.01 | locus YDR159W, strain sac3, hits give low values 0.992 | locus YDR162C, strain NBP2, hits give low values 1.03 | locus YDR195W, strain ref2 0.994 | locus YDR297W, strain sur2, hits give low values 0.99 | locus YDR318W, strain mcm21, hits give low values 0.999 | locus YDR334W, strain swr1, hits give low values 1 | locus YDR335W, strain msn5, hits give low values 1 | locus YDR388W, hits give low values 1 | locus YDR392W, strain spt3, hits give low values 0.991 | locus YDR502C, strain sam2, hits give low values 0.999 | locus YEL003W, strain gim4, hits give low values 1.01 | locus YEL037C, strain rad23, hits give low values 0.996 | locus YEL061C, strain CIN8 (second series), hits give low values 1 | locus YEL061C, strain CIN8, hits give low values 0.999 | locus YER015W, strain faa2, hits give low values 1.01 | locus YER016W, strain bim1, hits give low values 0.991 | locus YER110C, hits give low values 0.981 | locus YER111C, strain swi4, hits give low values 1 | locus YER155C, strain BEM2 (second series), hits give low values 0.99 | locus YER155C, strain BEM2, hits give low values 0.974 | locus YER167W, strain BCK2, hits give low values 0.995 | locus YFR010W, strain ubp6, hits give low values 1 | locus YGL078C, strain dbp3, hits give low values 0.988 | locus YGL086W, strain mad1, hits give low values 1 | locus YGL167C, strain pmr1, hits give low values 0.997 | locus YGL173C, strain kem1, hits give low values 0.996 | locus YGL227W, strain vid30, hits give low values 0.992 | locus YGL240W, strain doc1, hits give low values 1 | locus YGL248W, strain PDE1, hits give low values 1 | locus YGL253W, strain hxk2, hits give low values 1 | locus YGR135W, strain pre9, hits give low values 1.01 | locus YGR252W, strain gcn5, hits give low values 1.04 | locus YHR013C, strain ard1, hits give low values 0.987 | locus YHR027C, strain rpn1, hits give low values 1.01 | locus YHR030C, strain SLT2, hits give low values 0.999 and 1.01 | locus YHR079C, strain IRE1 (second series), hits give low values 0.997 | locus YHR079C, strain IRE1, hits give low values 1.04 | locus YHR094C, strain hxt1, hits give low values 0.989 | locus YHR129C, strain ARP1, hits give low values 0.995 | locus YHR142W, strain chs7, hits give low values 1.01 | locus YHR200W, strain rpn10, hits give low values 0.994 | locus YIL066C, strain RNR3, hits give low values 1.04 | locus YIL073C, strain SPO22, hits give low values 0.979 | locus YIL125W, strain kgd1, hits give low values 0.995 | locus YIR030C, strain dcg1, hits give low values 0.994 | locus YJL092W, strain hpr5, hits give low values 0.993 | locus YJL095W, strain BCK1 (second series), hits give low values 0.99 | locus YJL095W, strain BCK1, hits give low values 1 and 1.04 | locus YJL115W, strain asf1, hits give low values 0.999 | locus YJL129C, strain trk1, hits give low values 0.999 | locus YJL134W, strain LCB3, hits give low values 0.998 | locus YJL154C, strain vps35, hits give low values 1 | locus YJL164C, strain tpk1, hits give low values 1.01 | locus YJL166W, strain qcr8, hits give low values 1 | locus YJL168C, strain set2, hits give low values 0.991 | locus YJL187C, strain SWE1 (second series), hits give low values 0.996 | locus YJR043C, strain POL32, hits give low values 1.05 | locus YJR066W, strain TOR1, hits give low values 0.958 | locus YJR075W, strain HOC1, hits give low values 0.995 | locus YKL009W, strain mrt4, hits give low values 0.986 | locus YKL068W, hits give low values 0.987 | locus YKL085W, strain MDH1 (second series), hits give low values 1.02 | locus YKL085W, strain MDH1, hits give low values 1.02 | locus YKL160W, strain elf1, hits give low values 0.999 | locus YKR001C, strain vps1, hits give low values 1 | locus YKR026C, strain gcn3, hits give low values 1 | locus YKR091W, strain srl3, hits give low values 1 | locus YLL001W, strain dnm1, hits give low values 0.997 | locus YLL026W, hits give low values 0.993 | locus YLL041C, strain sdh2, hits give low values 1 | locus YLR027C, strain aat2, hits give low values 0.997 | locus YLR039C, strain RIC1, hits give low values 1.03 | locus YLR058C, strain SHM2, hits give low values 0.998 | locus YLR102C, strain apc9, hits give low values 0.987 | locus YLR113W, strain HOG1, hits give low values 1.02 | locus YLR221C, strain rsa3, hits give low values 1.01 | locus YLR258W, strain gsy2, hits give low values 0.994 | locus YLR262C, strain YPT6 (second series), hits give low values 0.984 | locus YLR262C, strain YPT6, hits give low values 1.04 | locus YLR268W, strain sec22, hits give low values 0.986 | locus YLR320W, strain mms22, hits give low values 0.999 | locus YLR330W, strain CHS5, hits give low values 1.01 | locus YLR342W, strain FKS1 (second series), hits give low values 1.03 | locus YLR342W, strain FKS1, hits give low values 1.02 | locus YLR357W, strain rsc2, hits give low values 0.962 | locus YLR370C, strain arc18, hits give low values 1 | locus YLR371W, strain rom2, hits give low values 0.989 | locus YLR384C, strain iki3, hits give low values 0.982 | locus YLR418C, strain cdc73, hits give low values 1.02 | locus YML016C, strain PPZ1, hits give low values 0.993 | locus YML032C, strain rad52, hits give low values 1.01 | locus YML120C, strain ndi1, hits give low values 1 | locus YML124C, strain tub3, hits give low values 0.996 | locus YMR058W, strain fet3, hits give low values 0.999 | locus YMR078C, strain ctf18, hits give low values 0.996 | locus YMR125W, strain sto1, hits give low values 0.996 | locus YMR129W, hits give low values 0.991 | locus YMR205C, strain PFK2, hits give low values 1.01 | locus YMR223W, strain ubp8, hits give low values 1.01 | locus YMR231W, strain pep5, hits give low values 1 | locus YMR263W, strain SAP30, hits give low values 0.989 | locus YMR307W, strain GAS1, hits give low values 1.06 | locus YNL067W, strain RPL9B, hits give low values 0.984 | locus YNL071W, strain lat1, hits give low values 1 | locus YNL183C, strain NPR1, hits give low values 0.953 | locus YNL209W, strain ssb2, hits give low values 1.01 | locus YNL233W, strain BNI4, hits give low values 1.01 | locus YNL248C, strain rpa49, hits give low values 1 | locus YNL250W, strain rad50, hits give low values 0.975 | locus YNL271C, strain bni1, hits give low values 0.999 | locus YNL298W, strain CLA4, hits give low values 0.995 | locus YNL307C, strain MCK1, hits give low values 0.992 | locus YNL322C, strain KRE1 (second series), hits give low values 0.979 | locus YNR049C, strain mso1, hits give low values 0.984 | locus YNR052C, strain pop2, hits give low values 0.998 | locus YOL006C, strain TOP1, hits give low values 1.07 | locus YOL012C, strain htz1 1.05 | locus YOL147C, strain pex11, hits give low values 0.998 | locus YOR001W, strain rrp6, hits give low values 1 | locus YOR061W, strain CKA2, hits give low values 1 | locus YOR069W, strain VPS5, hits give low values 0.988 | locus YOR070C, strain gyp1, hits give low values 1.01 | locus YOR080W, strain dia2, hits give low values 0.99 | locus YOR083W, strain WHI5, hits give low values 0.998 | locus YOR106W, strain vam3, hits give low values 1.01 | locus YOR136W, strain idh2, hits give low values 0.983 | locus YOR144C, strain elg1, hits give low values 0.995 | locus YOR184W, strain ser1, hits give low values 1 | locus YOR231W, strain MKK1, hits give low values 1.02 | locus YOR265W, strain rbl2, hits give low values 0.991 | locus YOR270C, strain vph1, hits give low values 1.04 | locus YOR290C, strain snf2, hits give low values 1 | locus YOR316C, strain cot1, hits give low values 0.99 | locus YPL051W, strain arl3, hits give low values 0.996 | locus YPL055C, strain LGE1, hits give low values 1.03 | locus YPL078C, strain atp4, hits give low values 0.991 | locus YPL106C, strain sse1, hits give low values 0.984 | locus YPL240C, strain hsp82, hits give low values 1.01 | locus YPL256C, strain CLN2, hits give low values 1.01 | locus YPR119W, strain clb2, hits give low values 1.01 | locus YPR141C, strain kar3, hits give low values 0.985 | locus YPR163C, strain tif3, hits give low values 0.995 | locus YPR167C, strain met16, hits give low values 0.998 | strain wtn01, hits give low values 0.989
